According to the supplement of paper PMC8975748:
Counter-ions that a name gives are not always drawn.

test system: Saccharomyces cerevisiae BY4741 SeMeCo community; test: z-score of subpopulation abundance vs DMSO median, subpopulation auxotrophic for U; higher = larger share of this subpopulation than in DMSO controls; settings: 10 µM; 24 h; SM minimal medium; subpopulation (auxotrophy): U
How it was run: (§1)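 Subpopulation abundance was reported as a z-score against the median of vehicle wells. The Saccharomyces cerevisiae BY4741 community, carrying four plasmids that each restored one auxotrophy and encoded a distinct fluorescent protein, was grown 24 h in minimal SM medium in 384-well plates holding library drugs at 10 µM final. Cells were paraformaldehyde-fixed and imaged by automated confocal microscopy, with single-auxotroph fluorescent strains used for thresholds and autofluorescence correction.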

Compared with `CC(C)Cc1ccc(C(C)C(=O)O)cc1` (centres undefined) [Ibuprofen], `CCCCOc1ccc(CC(=O)NO)cc1` [Bufexamac] is higher in “z-score of subpopulation abundance” value: -1.82 for the first, 0.85 for the second.

Compared with `Fc1ccc(C(c2ccc(F)cc2)N2CCN(C/C=C/c3ccccc3)CC2)cc1` [Flunarizine 2HCl], `CN1CCN(CCCN2c3ccccc3Sc3ccc(C(F)(F)F)cc32)CC1` [Trifluoperazine 2HCl] is higher in “z-score of subpopulation abundance” value: -0.07 for the first, 0.38 for the second.

First: COCCCN1CCC(NC(=O)c2cc(Cl)c(N)c3c2OCC3)CC1 [Prucalopride Succinate]
Second: COc1ccc(Cl)cc1C(=O)NCCc1ccc(S(=O)(=O)NC(=O)NC2CCCCC2)cc1 [Glyburide (Glibenclamide)]
The “z-score of subpopulation abundance” value of the first is higher: 0.93 for the first, -0.59 for the second.

Going from `NCC[C@H](O)C(=O)N[C@@H]1C[C@H](N)[C@@H](O[C@H]2O[C@H](CN)[C@@H](O)[C@H](O)[C@H]2O)[C@H](O)[C@H]1O[C@H]1O[C@H](CO)[C@@H](O)[C@H](N)[C@H]1O` [Amikacin disulfate] to `CC[C@H](C)C(=O)O[C@H]1CCC=C2C=C[C@H](C)[C@H](CC[C@@H]3C[C@@H](O)CC(=O)O3)[C@H]21` [Mevastatin], the “z-score of subpopulation abundance” value falls from 0.78 to 0.22.

Compared with `O=C(Nc1cc(Cl)cc(Cl)c1O)c1c(O)c(Cl)cc(Cl)c1Cl` [Oxyclozanide], `O=C(Nc1c(Cl)cncc1Cl)c1ccc(OC(F)F)c(OCC2CC2)c1` [Roflumilast] is higher in “z-score of subpopulation abundance” value: -0.91 for the first, 0.07 for the second.

Compared with `CCC(=O)NS(=O)(=O)c1ccc(-c2c(-c3ccccc3)noc2C)cc1` [Parecoxib Sodium], `Cc1cc(C)nc(NS(=O)(=O)c2ccc(N)cc2)n1` [Sulfamethazine] is lower in “z-score of subpopulation abundance” value: 0.97 for the first, -0.82 for the second.

First: CN(CCN1CCC(OC(=O)Nc2ccccc2-c2ccccc2)CC1)C(=O)c1ccc(CN2CCC(C(N)=O)CC2)cc1 [Revefenacin]
Second: CC(C)c1c(C(=O)Nc2ccccc2)c(-c2ccccc2)c(-c2ccc(F)cc2)n1CC[C@@H](O)C[C@@H](O)CC(=O)O [Atorvastatin]
The “z-score of subpopulation abundance” value of the first is lower: 0.17 for the first, 0.32 for the second.

Compared with `Cc1nnc(NS(=O)(=O)c2ccc(N)cc2)s1` [Sulfamethizole], `CS(=O)(=O)c1ccc([C@@H](O)[C@@H](CF)NC(=O)C(Cl)Cl)cc1` [Florfenicol] is higher in “z-score of subpopulation abundance” value: -0.15 for the first, 0.29 for the second.

Going from `Cn1c([N+](=O)[O-])cnc1COC(N)=O` [Ronidazole] to `O=C(Cn1ccnc1[N+](=O)[O-])NCc1ccccc1` [Benznidazole], the “z-score of subpopulation abundance” value rises from 0.01 to 0.63.

Compared with `CC(=O)OCC(COC(C)=O)OC(C)=O` [Triacetin], `COCCOC(=O)C1=C(C)NC(C)=C(C(=O)OC(C)C)C1c1cccc([N+](=O)[O-])c1` (centres undefined) [Nimodipine] is higher in “z-score of subpopulation abundance” value: 0.01 for the first, 0.32 for the second.

First: CCN(CC)CCOc1ccc2c(c1)C(=O)c1cc(OCCN(CC)CC)ccc1-2 [Tilorone dihydrochloride]
Second: CN(C)CCC=C1c2ccccc2C(C)(C)c2ccccc21 [Melitracen hydrochloride]
The “z-score of subpopulation abundance” value of the first is higher: 0.24 for the first, -0.05 for the second.

First: CN(C)[C@@H](CCOc1cccc2ccccc12)c1ccccc1 [Dapoxetine HCl]
Second: CN1[C@@H]2CC[C@H]1C[C@@H](OC(c1ccccc1)c1ccccc1)C2 [Benztropine mesylate]
The “z-score of subpopulation abundance” value of the first is lower: -0.41 for the first, -0.32 for the second.

Going from `COc1cc(Cc2cnc(N)nc2N)cc(OC)c1OC` [Trimethoprim] to `CCOC(=O)C1=C(C)NC(C)=C(C(=O)OC)C1c1cccc([N+](=O)[O-])c1` (centres undefined) [Nitrendipine], the “z-score of subpopulation abundance” value rises from 0.2 to 1.29.

Going from `OCCN1CCN(CCCN2c3ccccc3Sc3ccc(C(F)(F)F)cc32)CC1` [Fluphenazine dihydrochloride] to `COc1ccc2c3c1O[C@H]1C[C@@H](O)C=C[C@@]31CCN(C)C2` [Galanthamine], the “z-score of subpopulation abundance” value falls from -0.38 to -0.51.

Going from `COc1ccc(C2CNC(=O)C2)cc1OC1CCCC1` (centres undefined) [Rolipram] to `CC[C@H](C)C(=O)O[C@H]1C[C@@H](C)C=C2C=C[C@H](C)[C@H](CC[C@@H]3C[C@@H](O)CC(=O)O3)[C@H]21` [Lovastatin], the “z-score of subpopulation abundance” value rises from -0.09 to 0.87.

Going from `CCCN[C@H]1CCc2nc(N)sc2C1` [Pramipexole dihydrochloride] to `CO/N=C(\C(=O)N[C@@H]1C(=O)N2C(C(=O)O)=C(CSc3nc(C)c(CC(=O)O)s3)CS[C@H]12)c1csc(N)n1` [Cefodizime Sodium], the “z-score of subpopulation abundance” value rises from -0.06 to 0.88.

First: CO/N=C(\C(=O)N[C@@H]1C(=O)N2C(C(=O)O)=C(CSc3nnnn3C)CS[C@H]12)c1csc(N)n1 [Cefmenoxime hydrochloride]
Second: NCC[C@H](O)C(=O)N[C@@H]1C[C@H](N)[C@@H](O[C@H]2O[C@H](CN)[C@@H](O)[C@H](O)[C@H]2O)[C@H](O)[C@H]1O[C@H]1O[C@H](CO)[C@@H](O)[C@H](N)[C@H]1O [Amikacin hydrate]
The “z-score of subpopulation abundance” value of the first is higher: -0.34 for the first, -0.78 for the second.

test system: Saccharomyces cerevisiae BY4741 SeMeCo community; test: z-score of subpopulation abundance vs DMSO median, subpopulation auxotrophic for H; higher = larger share of this subpopulation than in DMSO controls; settings: 10 µM; 24 h; SM minimal medium; subpopulation (auxotrophy): H
How it was run: as §1

Going from `Fc1ccc(C(c2ccc(F)cc2)N2CCN(C/C=C/c3ccccc3)CC2)cc1` [Flunarizine 2HCl] to `CN1CCN(CCCN2c3ccccc3Sc3ccc(C(F)(F)F)cc32)CC1` [Trifluoperazine 2HCl], the “z-score of subpopulation abundance” value falls from 0.98 to -0.58.

Going from `COCCCN1CCC(NC(=O)c2cc(Cl)c(N)c3c2OCC3)CC1` [Prucalopride Succinate] to `CN(CCN1CCC(OC(=O)Nc2ccccc2-c2ccccc2)CC1)C(=O)c1ccc(CN2CCC(C(N)=O)CC2)cc1` [Revefenacin], the “z-score of subpopulation abundance” value falls from -0.29 to -0.6.

First: CCCCOc1ccc(CC(=O)NO)cc1 [Bufexamac]
Second: CCN(Cc1ccncc1)C(=O)C(CO)c1ccccc1 (centres undefined) [Tropicamide]
The “z-score of subpopulation abundance” value of the first is higher: -0.53 for the first, -0.6 for the second.

Compared with `NCC[C@H](O)C(=O)N[C@@H]1C[C@H](N)[C@@H](O[C@H]2O[C@H](CN)[C@@H](O)[C@H](O)[C@H]2O)[C@H](O)[C@H]1O[C@H]1O[C@H](CO)[C@@H](O)[C@H](N)[C@H]1O` [Amikacin disulfate], `CC[C@H](C)C(=O)O[C@H]1CCC=C2C=C[C@H](C)[C@H](CC[C@@H]3C[C@@H](O)CC(=O)O3)[C@H]21` [Mevastatin] is higher in “z-score of subpopulation abundance” value: -0.3 for the first, -0.21 for the second.

Going from `CCC(=O)NS(=O)(=O)c1ccc(-c2c(-c3ccccc3)noc2C)cc1` [Parecoxib Sodium] to `CC(C)n1c(/C=C/C(O)CC(O)CC(=O)O)c(-c2ccc(F)cc2)c2ccccc21` (centres undefined) [Fluvastatin Sodium], the “z-score of subpopulation abundance” value rises from 0.01 to 6.45.

First: Cc1nnc(NS(=O)(=O)c2ccc(N)cc2)s1 [Sulfamethizole]
Second: Cc1cc(C)nc(NS(=O)(=O)c2ccc(N)cc2)n1 [Sulfamethazine]
The “z-score of subpopulation abundance” value of the first is lower: -1.02 for the first, 0.21 for the second.

First: CC1=CC[C@@](O)(C(C)C)CC1 [Terpinen-4-ol]
Second: CC[C@H](C)C(=O)O[C@H]1C[C@@H](C)C=C2C=C[C@H](C)[C@H](CC[C@@H]3C[C@@H](O)CC(=O)O3)[C@H]21 [Lovastatin]
The “z-score of subpopulation abundance” value of the first is higher: -0.04 for the first, -0.06 for the second.

First: Cn1c([N+](=O)[O-])cnc1COC(N)=O [Ronidazole]
Second: O=C(Cn1ccnc1[N+](=O)[O-])NCc1ccccc1 [Benznidazole]
The “z-score of subpopulation abundance” value of the first is lower: -1.34 for the first, -0.18 for the second.

Going from `CC(=O)OCC(COC(C)=O)OC(C)=O` [Triacetin] to `COCCOC(=O)C1=C(C)NC(C)=C(C(=O)OC(C)C)C1c1cccc([N+](=O)[O-])c1` (centres undefined) [Nimodipine], the “z-score of subpopulation abundance” value falls from 0.22 to -0.5.

Going from `CN(C)[C@@H](CCOc1cccc2ccccc12)c1ccccc1` [Dapoxetine HCl] to `CN1[C@@H]2CC[C@H]1C[C@@H](OC(c1ccccc1)c1ccccc1)C2` [Benztropine mesylate], the “z-score of subpopulation abundance” value falls from -0.41 to -0.75.

Compared with `CN(C)CCC=C1c2ccccc2C(C)(C)c2ccccc21` [Melitracen hydrochloride], `CC(C)c1c(C(=O)Nc2ccccc2)c(-c2ccccc2)c(-c2ccc(F)cc2)n1CC[C@@H](O)C[C@@H](O)CC(=O)O` [Atorvastatin] is higher in “z-score of subpopulation abundance” value: -1.7 for the first, 6.46 for the second.

Compared with `COc1cc(Cc2cnc(N)nc2N)cc(OC)c1OC` [Trimethoprim], `NNc1nncc2ccccc12` [Hydralazine HCl] is lower in “z-score of subpopulation abundance” value: -0.5 for the first, -1.09 for the second.

Going from `OCCN1CCN(CCCN2c3ccccc3Sc3ccc(C(F)(F)F)cc32)CC1` [Fluphenazine dihydrochloride] to `COc1ccc2c3c1O[C@H]1C[C@@H](O)C=C[C@@]31CCN(C)C2` [Galanthamine], the “z-score of subpopulation abundance” value falls from 1.1 to 0.83.

Going from `COc1ccc(C2CNC(=O)C2)cc1OC1CCCC1` (centres undefined) [Rolipram] to `C[C@]12CC[C@@H]3c4ccc(OS(=O)(=O)O)cc4CC[C@H]3[C@@H]1CCC2=O` [Estropipate], the “z-score of subpopulation abundance” value falls from -0.68 to -0.96.

First: CCCN[C@H]1CCc2nc(N)sc2C1 [Pramipexole dihydrochloride]
Second: CO/N=C(\C(=O)N[C@@H]1C(=O)N2C(C(=O)O)=C(CSc3nc(C)c(CC(=O)O)s3)CS[C@H]12)c1csc(N)n1 [Cefodizime Sodium]
The “z-score of subpopulation abundance” value of the first is lower: -0.35 for the first, -0.25 for the second.
